Values without a mark were called inactive. Inconclusive results are not listed. Entries that show only a call come without a potency. Activity calls are given as the source filed them. Unless noted, calls follow the shape of the full dose curve.
Legend:
[1] = Nuclear factor erythroid 2-related factor 2/antioxidant responsive element (Nrf2/ARE) small molecule agonists: qHTS cell viability counter screen in human keratinocytes (AID 1919968; active = well fitted curve in the direction sought with a large enough effect in the repeat runs; an effect the other way counts as inactive or inconclusive; also: nearly all actives have a fitted effect of over 55% in size)
Method in brief: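 KeratinoSens HaCaT cells, 1,500/well, preincubated 5 h, then exposed to compounds in DMSO for 23 h at 37 C/5% CO2. Viability read as CellTiter-Fluor fluorescence after 1 h, in the same wells as the ARE-luciferase read.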

[2] = Nuclear factor erythroid 2-related factor 2/antioxidant responsive element (Nrf2/ARE) small molecule agonists: luciferase reporter gene qHTS assay in human keratinocytes (AID 1919969); also: nearly all actives have a fitted effect of over 35% in size
[3] = target: Gonadotropin-releasing hormone receptor (Homo sapiens) (UniProt P30968); experiment: Human gonadotropin-releasing hormone receptor (GnRHR) small molecule agonists, calcium flux assay in GnRHR-HEK293 cells (AID 1920063); also: nearly all actives have a fitted effect of over 35% in size
Method in brief: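 HEK293 cells stably expressing human GnRHR were dye-loaded for 1 h at 37 C. Compound was added in agonist mode and fluorescence (Ex/Em 480/540) recorded kinetically for 3 min. Fifteen concentrations, triplicates.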

[4] = target: KiSS-1 receptor (Homo sapiens) (UniProt Q969F8); experiment: Human kisspeptin (KISS1R) small molecule agonists, calcium flux assay in KISS1R-HEK293 cells (AID 1920064; active = well fitted curve in the direction sought with a large enough effect in the repeat runs; an effect the other way counts as inactive or inconclusive)
Method in brief: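 HEK293 cells stably expressing human KISS1R were loaded with calcium dye for 1 h at 37 C, then given compound; fluorescence (Ex/Em 480/540) was read kinetically for 3 min. Fifteen concentrations, triplicate.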

[5] = G protein-coupled receptor (GPCR) small molecule agonists, calcium flux assay: HEK293 wild type cell line counter screen (AID 1920065)
Method in brief: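 Wild-type HEK293 cells plated 18 h, loaded with calcium dye 1 h at 37 C, then compounds added in agonist mode (ATP as positive control). Kinetic fluorescence Ex/Em 480/540 recorded 3 min at 1 sec intervals; 15 concentrations, triplicate.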

[6] = p53 small molecule agonists, cell-based qHTS assay with human liver microsomes (AID 1963577);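 also: p53 response element beta-lactamase reporter cells with liver microsomes plus NADPH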
Method in brief: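 With metabolic activation: human liver microsomes (0.5 mg/mL final) plus NADPH (0.5 mg/mL final) added alongside compounds to p53RE-bla cells; 16 h 37 C exposure; beta-lactamase read by LiveBLAzer fluorescence.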

[7] = p53 small molecule agonists, cell-based qHTS assay with rat liver microsomes (AID 1963578)
Method in brief: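 Metabolic activation by rat liver microsomes and NADPH, each 0.5 mg/mL final, added right after compounds to p53RE-bla reporter cells (4,000/well, plated 5 h earlier). 16 h at 37 C, then LiveBLAzer substrate for 2 h at room temperature in the dark; fluorescence read-out.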

[8] = p53 small molecule agonists, cell-based qHTS assay with human liver microsomes: qHTS cell viability counter screen (AID 1963579); also: nearly all actives have a fitted effect of over 45% in size
Method in brief: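 Metabolic activation used human liver microsomes and NADPH, both 0.5 mg/mL final, over 16 hours at 37 C on p53RE-bla cells (4,000/well). Cytotoxicity measured by CellTiter-Glo luminescence, 30 min at room temperature.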

[9] = p53 small molecule agonists, cell-based qHTS assay with rat liver microsomes: qHTS cell viability counter screen (AID 1963580); also: nearly all actives have a fitted effect of over 45% in size
Method in brief: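 HCT-116 p53RE-bla, 4,000 cells/well, 5 h pre-incubation; cpd + rat liver microsomes 0.5 mg/mL + NADPH 0.5 mg/mL (final); 16 h, 37 C; CellTiter-Glo, 30 min RT; luminescence.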

[10] = p53 small molecule agonists, cell-based qHTS assay: qHTS cell viability counter screen (AID 1963581); also: nearly all actives have a fitted effect of over 45% in size
Method in brief: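 p53RE-bla HCT-116 cells, compounds added 5 h after plating and incubated 16 h at 37 C. Cytotoxicity measured in the same wells as intracellular ATP by CellTiter-Glo luminescence after 30 min at room temperature.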

[11] = p53 small molecule agonists, cell-based qHTS assay (AID 1963582; active = well fitted activation curve with a large enough effect in the signal ratio in the repeat runs, not every such curve was filed as active; the % refers to the signal ratio)
Method in brief: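 p53RE-bla reporter cells, compounds added in DMSO after 5 h plating, incubated 16 h at 37 C. Beta-lactamase read via 2 h room-temperature LiveBLAzer B/G FRET substrate, fluorescence intensity.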

[12] = target: 5-hydroxytryptamine receptor 2A (Homo sapiens) (UniProt P28223); experiment: 5-hydroxytryptamine receptor 2A (HTR2A) small molecule agonists, cell-based qHTS assay (AID 1963587); also: nearly all actives have a fitted effect of over 30% in size
Method in brief: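 Kinetic calcium-flux fluorescence (2 min, 1 sec intervals) after compound addition in agonist mode. HTR2A-CHO cells were cultured 18 h, then dye-loaded 1 h at 37 C.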

[13] = target: Muscarinic acetylcholine receptor M1 (Homo sapiens) (UniProt P11229); experiment: Cholinergic receptor muscarinic 1 (CHRM1) small molecule antagonists, cell-based qHTS assay (AID 1963588); also: nearly all actives have a fitted effect of over 40% in size; also: potency is read from the fitted curve at half-maximal effect
Method in brief: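 CHRM1-CHO calcium-flux assay, antagonist mode. Cells were seeded 18 h, dye-loaded 1 h at 37 C and given compound for 5 min at RT, then acetylcholine was added at 50nM. FDSS fluorescence was read 3 min; 15 concentrations, three runs.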

[14] = target: Muscarinic acetylcholine receptor M1 (Homo sapiens) (UniProt P11229); experiment: Cholinergic receptor muscarinic 1 (CHRM1) small molecule agonists, cell-based qHTS assay (AID 1963589); also: nearly all actives have a fitted effect of over 35% in size
Method in brief: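 CHO cells stably expressing human CHRM1 were loaded with calcium dye for 1 h at 37 C, then compound was added in agonist mode. Intracellular calcium fluorescence was followed kinetically at 1 s intervals. Fifteen concentrations were tested in three independent runs.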

[15] = cAMP Responsive Elements (CRE) small molecule agonists, cell-based qHTS assay (AID 1963590)
Method in brief: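 CRE-bla HEK 293T cells, 2,000/well in DMEM with 10% dialyzed FBS and 25 mM HEPES, pre-incubated 18 h at 37 C, then exposed to compound 3 h at 37 C. Beta-lactamase reporter read with LiveBLAzer B/G FRET substrate after 2 h at room temperature.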

[16] = cAMP Responsive Elements (CRE) small molecule antagonists, cell-based qHTS assay (AID 1963591; active = well fitted inhibition curve with a large enough effect in the signal ratio in the repeat runs, not every such curve was filed as active; the % refers to the signal ratio)
Method in brief: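 CRE-bla HEK293T cells plated 18 h, then given compound plus NKH477 at 0.25 uM final for 3 h at 37C. Beta-lactamase reporter read with LiveBLAzer B/G FRET substrate after 2 h at room temperature.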

[17] = target: Beta-2 adrenergic receptor (Homo sapiens) (UniProt P07550); experiment: Adrenergic beta2 receptor (ADRB2) small molecule antagonists, cell-based qHTS assay (AID 1963592); also: series mostly up to about 92 µM; nearly all actives have a fitted effect of over 50% in size
Method in brief: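 Cells (CHO, stable ADRB2 overexpression) incubated 18-20hr at 37C; compounds added from DMSO; agonist mix (1nM isoproterenol, 100uM IBMX, 25uM Ro-20-1724) added; 0.5hr RT; d2-cAMP and anti-cAMP-cryptate added; 1hr RT; 665/615 nm read.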

[18] = target: D(2) dopamine receptor (Homo sapiens) (UniProt P14416); experiment: Dopamine D2 receptor (DRD2) small molecule antagonists, cell-based qHTS assay (AID 1963595; active = well fitted inhibition curve with a large enough effect in the signal ratio in the repeat runs, with a control signal flat; the % refers to the signal ratio)
Method in brief: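 Antagonist mode in DRD2-HEK293 cells: after compound addition with 0.1 mM Ro20-1724, cells received quinpirole (12 nM) and NKH477 (200 nM) for 30 min at room temperature; HTRF cAMP read after 1 h detection.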

[19] = target: D(2) dopamine receptor (Homo sapiens) (UniProt P14416); experiment: Dopamine D2 receptor (DRD2) small molecule agonists, cell-based qHTS assay (AID 1963594); also: nearly all actives have a fitted effect of over 35% in size
Method in brief: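 cAMP accumulation in DRD2-HEK293 cells measured by HTRF after 1 h detection; compounds added 10 min before NKH477 (200nM […]) forskolin-analogue stimulation, 30 min at room temperature, with Ro20-1724 present at 0.1 mM final.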

Sequence of KiSS-1 receptor (Homo sapiens) (Q969F8 whole entry, looked up): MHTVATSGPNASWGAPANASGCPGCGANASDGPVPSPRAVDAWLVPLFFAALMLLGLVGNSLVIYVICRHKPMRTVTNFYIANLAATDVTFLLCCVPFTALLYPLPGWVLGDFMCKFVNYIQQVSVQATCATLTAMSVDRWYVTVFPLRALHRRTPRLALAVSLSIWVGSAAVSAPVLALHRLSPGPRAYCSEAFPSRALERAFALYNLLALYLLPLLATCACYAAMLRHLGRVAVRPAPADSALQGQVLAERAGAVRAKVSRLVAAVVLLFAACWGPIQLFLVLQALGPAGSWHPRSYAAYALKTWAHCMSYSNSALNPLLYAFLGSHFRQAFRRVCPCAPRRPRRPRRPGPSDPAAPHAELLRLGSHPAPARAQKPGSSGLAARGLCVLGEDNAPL
Sequence of 5-hydroxytryptamine receptor 2A (Homo sapiens) (P28223 whole entry, looked up): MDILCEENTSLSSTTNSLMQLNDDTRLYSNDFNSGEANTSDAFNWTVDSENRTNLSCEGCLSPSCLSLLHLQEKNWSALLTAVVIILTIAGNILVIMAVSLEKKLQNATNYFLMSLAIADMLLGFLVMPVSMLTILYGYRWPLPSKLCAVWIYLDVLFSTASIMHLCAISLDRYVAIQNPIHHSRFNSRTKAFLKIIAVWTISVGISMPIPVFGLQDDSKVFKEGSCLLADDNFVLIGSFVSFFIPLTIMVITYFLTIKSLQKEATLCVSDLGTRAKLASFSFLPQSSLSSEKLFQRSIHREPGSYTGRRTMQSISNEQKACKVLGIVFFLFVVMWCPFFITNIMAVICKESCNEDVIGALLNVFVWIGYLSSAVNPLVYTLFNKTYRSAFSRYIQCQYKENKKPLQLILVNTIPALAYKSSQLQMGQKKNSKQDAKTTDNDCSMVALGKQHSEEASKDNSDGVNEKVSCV
Sequence of Beta-2 adrenergic receptor (Homo sapiens) (P07550 whole entry, looked up): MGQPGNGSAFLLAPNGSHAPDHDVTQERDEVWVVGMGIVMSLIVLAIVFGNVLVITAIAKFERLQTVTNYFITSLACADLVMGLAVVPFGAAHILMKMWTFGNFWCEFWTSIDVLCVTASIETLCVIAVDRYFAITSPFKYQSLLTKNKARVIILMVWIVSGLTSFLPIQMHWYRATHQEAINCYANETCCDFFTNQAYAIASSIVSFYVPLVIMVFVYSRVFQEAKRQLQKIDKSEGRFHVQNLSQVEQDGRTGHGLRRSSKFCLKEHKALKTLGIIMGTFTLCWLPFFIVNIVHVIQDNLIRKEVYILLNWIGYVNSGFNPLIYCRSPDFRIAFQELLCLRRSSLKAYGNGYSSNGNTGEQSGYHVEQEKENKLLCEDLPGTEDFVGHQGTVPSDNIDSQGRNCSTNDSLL
Sequence of Gonadotropin-releasing hormone receptor (Homo sapiens) (P30968 whole entry, looked up): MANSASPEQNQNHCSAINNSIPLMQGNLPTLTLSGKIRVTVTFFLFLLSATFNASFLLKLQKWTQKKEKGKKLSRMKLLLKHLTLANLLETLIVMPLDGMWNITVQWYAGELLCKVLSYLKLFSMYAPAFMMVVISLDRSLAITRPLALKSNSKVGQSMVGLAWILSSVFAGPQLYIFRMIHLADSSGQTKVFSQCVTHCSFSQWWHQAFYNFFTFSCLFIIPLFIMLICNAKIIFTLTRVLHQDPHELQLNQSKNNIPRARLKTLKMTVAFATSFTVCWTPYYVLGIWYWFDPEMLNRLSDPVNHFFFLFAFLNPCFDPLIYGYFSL
Sequence of D(2) dopamine receptor (Homo sapiens) (P14416 whole entry, looked up): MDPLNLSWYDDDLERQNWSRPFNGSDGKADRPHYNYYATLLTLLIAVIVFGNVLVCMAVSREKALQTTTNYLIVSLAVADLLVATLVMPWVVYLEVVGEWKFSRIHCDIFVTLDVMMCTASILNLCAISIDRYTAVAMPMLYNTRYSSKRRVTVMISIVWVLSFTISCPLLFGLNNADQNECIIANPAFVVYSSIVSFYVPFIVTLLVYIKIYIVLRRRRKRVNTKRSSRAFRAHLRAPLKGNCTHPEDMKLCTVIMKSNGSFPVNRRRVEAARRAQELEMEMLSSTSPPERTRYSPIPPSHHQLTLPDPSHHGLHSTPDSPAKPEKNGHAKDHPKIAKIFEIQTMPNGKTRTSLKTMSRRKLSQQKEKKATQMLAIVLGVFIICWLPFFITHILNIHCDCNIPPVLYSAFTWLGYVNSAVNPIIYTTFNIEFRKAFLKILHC
Sequence of Muscarinic acetylcholine receptor M1 (Homo sapiens) (P11229 whole entry, looked up): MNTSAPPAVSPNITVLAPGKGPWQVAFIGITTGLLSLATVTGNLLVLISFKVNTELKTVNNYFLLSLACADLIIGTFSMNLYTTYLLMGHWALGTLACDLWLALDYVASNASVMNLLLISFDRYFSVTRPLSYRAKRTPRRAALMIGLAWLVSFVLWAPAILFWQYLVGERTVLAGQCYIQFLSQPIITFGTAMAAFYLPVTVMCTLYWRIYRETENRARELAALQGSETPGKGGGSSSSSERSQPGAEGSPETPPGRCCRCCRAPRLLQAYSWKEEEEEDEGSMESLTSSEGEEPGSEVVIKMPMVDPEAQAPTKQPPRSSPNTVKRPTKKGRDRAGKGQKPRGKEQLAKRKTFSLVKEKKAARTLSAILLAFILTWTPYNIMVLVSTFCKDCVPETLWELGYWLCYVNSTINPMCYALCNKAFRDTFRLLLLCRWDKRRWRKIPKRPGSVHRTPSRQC

Structure (SMILES)	Potency [1]	Potency [2]	Potency [3]	outcome [4]	outcome [5]	Potency [6]	Potency [7]	Potency [8]	Potency [9]	Potency [10]	Potency [11]	Potency [12]	Potency [13]	Potency [14]	Potency [15]	Potency [16]	Potency [17]	Potency [18]	Potency [19]
CC(C)(C)c1nnc(NS(=O)(=O)c2ccccc2)s1	inactive	inactive	inactive	inactive	inactive	inactive	inactive	inactive	inactive	inactive	inactive	inactive	inactive	inactive	inactive	inactive	inactive	inactive	–
CCOC(=O)C(=O)CCCCCCl	inactive	inactive	inactive	inactive	inactive	inactive	inactive	inactive	inactive	inactive	inactive	inactive	inactive	inactive	inactive	inactive	inactive	inactive	inactive
C[N+]1(C)CCC(=C(c2ccccc2)c2ccccc2)CC1	inactive	inactive	inactive	inactive	inactive	inactive	inactive	inactive	inactive	inactive	inactive	inactive	13 nM (active)	inactive	inactive	inactive	inactive	inactive	inactive
Clc1cc(Cl)cc(Cl)c1	inactive	inactive	inactive	inactive	inactive	inactive	inactive	inactive	inactive	inactive	inactive	inactive	inactive	inactive	inactive	inactive	inactive	inactive	inactive
Cc1cn([C@@H]2O[C@H](CO)[C@@H](O)[C@@H]2F)c(=O)[nH]c1=O	inactive	inactive	inactive	inactive	inactive	inactive	inactive	inactive	inactive	inactive	inactive	inactive	inactive	inactive	inactive	inactive	inactive	inactive	inactive
CC(=O)N(CC(=O)N(C)C)c1ccccc1	inactive	inactive	inactive	inactive	inactive	inactive	inactive	inactive	inactive	inactive	inactive	inactive	inactive	inactive	inactive	inactive	inactive	inactive	inactive
CC(C)C/C=C(\C=O)c1ccccc1	inactive	inactive	inactive	inactive	inactive	inactive	inactive	inactive	inactive	inactive	inactive	inactive	inactive	inactive	inactive	inactive	inactive	–	inactive
